# PKA kinase inh – inhibitors of human PKA kinase activity, primary screen, biochemical, ATP-depletion luminescence, Kemptide substrate | PKA Kemptide phosphorylation, Kinase-Glo ATP luminescence | cAMP-dependent protein kinase catalytic subunit alpha (Homo sapiens), P17612 | inhibition, % at 6 µM | hit rate 0.1% among 65,000;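 active = inhibition above the screen-wide mean inhibition plus 3 SD, cut at about 21% in these data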
# ROCK2 inh – inhibitors of human ROCK2 kinase, primary screen, biochemical, high-throughput, luminescence | hit rate 0.35% among 60,000 | Rho-associated protein kinase 2 (Homo sapiens), O75116 | inhibition, % at 6 µM | purified ROCK2, Kinase-Glo ATP depletion luminescence;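 active = inhibition above the screen-wide mean inhibition plus 3 SD, cut at about 18% in these data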;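 note: plate controls were DMSO wells for no effect and Y-27632 control wells after no-enzyme background subtraction for full effect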
# DAT uptake mod – changed hDAT dopamine uptake under cocaine IC80, either direction, primary screen, cocaine antagonist project, cell-based, LLC-PK1 hDAT, [14C]-dopamine uptake, MLSMR; AID 449768, 2010; LLC-PK1 hDAT cells, [14C]-dopamine uptake with cocaine IC80; actives deviate in either direction; B-score at 10 µM; hit rate 1.3% among 110,000;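 active = Z score or B-score, a plate-position-corrected score, falls beyond the plate's 99.7% confidence bounds, in either direction; inactive = both scores lie inside the 99.7% bounds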;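 note: scored against the spread of the other compound wells on the same plate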
# D1 allo mod – D1 CRE-luciferase signal change, two-sided – cell-based, HEK293 D1, dopamine EC30, D1 allosteric modulator project, primary screen; hit rate 5.9% among 58,000; B-score at 10 µM; dopamine EC30 potentiation; actives deviate in either direction; D(1A) dopamine receptor (Homo sapiens), P21728;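 active = luminescence count or its row- and column-corrected plate score outside the 99.7% band of the plate's sample wells, on either side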
# Target sequence (P21728 whole entry, looked up): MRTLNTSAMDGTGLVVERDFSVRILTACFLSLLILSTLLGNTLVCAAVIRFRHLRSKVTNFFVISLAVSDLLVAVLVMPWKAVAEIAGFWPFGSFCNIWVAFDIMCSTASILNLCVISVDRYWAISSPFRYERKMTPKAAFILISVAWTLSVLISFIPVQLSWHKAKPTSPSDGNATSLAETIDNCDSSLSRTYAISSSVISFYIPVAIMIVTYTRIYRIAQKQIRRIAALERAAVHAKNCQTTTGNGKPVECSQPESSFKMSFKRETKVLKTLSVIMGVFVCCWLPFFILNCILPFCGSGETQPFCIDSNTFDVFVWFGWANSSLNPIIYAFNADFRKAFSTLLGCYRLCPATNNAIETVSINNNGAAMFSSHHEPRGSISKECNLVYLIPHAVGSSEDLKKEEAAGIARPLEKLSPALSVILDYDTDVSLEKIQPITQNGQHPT
# An asterisk follows results filed as active; . = no result shown; ! = not active in a repeat. The entries come from a sample that favours hits as a whole.
SMILES,PKA kinase inh,ROCK2 inh,DAT uptake mod,D1 allo mod
COCc1cc(=O)[nH]c2cc(NC(=O)C(C)(C)CCl)c(C)cc12,.,.,-7.8*,.
CCOC(=O)c1ccc(N2C(=O)CC(N3CCN(C(=O)c4ccco4)CC3)C2=O)cc1 (stereo not given),3,4,2.6*,-0.42
O=C(c1ccc(CNc2c(N3CCCC3)c(=O)c2=O)cc1)N1CCc2ccccc2C1,4,4,0.99,0.014
CCCCN(CCCC)CP(=O)(c1ccccc1)c1ccccc1,.,.,-1.2,.
Cc1cccc(Cn2c(=O)c3c(nc4n3CCCN4Cc3ccccc3)n(C)c2=O)c1,4,5,3*,0.63
CN(C)S(=O)(=O)N1CCN(C(=O)c2ccccc2)CC1,.,.,-4.5*,.
C/C(N)=C(/C#N)C(=O)CSc1nnc(-c2ccccc2Br)o1,.,.,-0.013,.
Cc1ccc2c(c1)C(N1CCCC1=O)CC(c1ccco1)N2 (stereo not given),-5,-31,0.39,-4.4*
COc1cccc(N2C(=O)C(CC(=O)Nc3ccccc3)N(C3CCCCC3)C2=O)c1 (stereo not given),7,.,0.52,-7.4*
Cc1cc(=O)oc(C)c1C(=O)NCC(C)C,1,6,-0.15,.
O=C(Cn1cc2c(n1)CCCC2)NCCCN1CCN(c2ccccc2F)CC1,1,3,-1.2,-3.1*
CCCCn1c(CCC(=O)O)nc2c1c(=O)[nH]c(=O)n2CCC,.,.,0.71,.
O=c1ccc(-c2ccccc2)n[nH]1,.,.,-0.0099,.
C#CCNC(=O)C1=C[C@@H](C2CCCCC2)[C@H](CCCO)[C@@H](OCC)O1,.,.,0.16,.
COc1cccc(NS(=O)(=O)c2cc(C)sc2C)c1,-3,0,2.6*,-0.35
Cc1cccc(NC(=O)CSc2nc(N)c(NC(=O)c3cccs3)c(=O)[nH]2)c1,.,.,-0.33,.
CCCCN(CCCNc1ncnc2nc[nH]c12)c1ccccc1,8,6,1.1,-3.5*
Cc1cc(=O)oc(C)c1C(=O)NCC(C)NC(=O)c1c(C)cc(=O)oc1C (stereo not given),-5,-1,3.2*,.
O=C(Nc1cnc2ccccc2c1)c1ccco1,-4,-1,-0.29,-4.5*
CCOC(=O)C(NS(=O)(=O)c1ccc(Br)cc1)C(C)C (stereo not given),4,.,1.1,-0.27
COc1cc(SC)ccc1C(=O)Nc1ccccc1,.,.,0.45,.
NC(=O)C1=C[C@@H](c2ccc(Br)cc2)C[C@@H](OCCCCO)O1,.,.,0.0072,.
CCC(=O)Nc1ccc2oc(-c3cccc(C)c3)nc2c1,7,-1,-0.32,-3.4*
COCOc1ccc(-c2oc3c(C/C=C(\C)CCC=C(C)C)ccc(O)c3c(=O)c2OCOC)c(OCOC)c1,.,.,0.12,.
O=C(NCCc1ccccc1)[C@@H]1CC=C[C@@H]2CCN(Cc3ccccc3)C(=O)[C@@H]21,.,.,0.45,.
SMILES,PKA kinase inh,ROCK2 inh,DAT uptake mod,D1 allo mod
Brc1ccc(-c2nnc3n2C2(CCCC2)Cc2ccccc2-3)o1,.,.,0.37,.
Cc1cc(Br)cc(C)c1NC(=S)NC(=O)CC(C)C,.,.,-8*,.
CCC1(CC)Cc2ccccc2-c2nc(NCCO)[nH]c(=O)c21,.,.,-2.7*,.
O=C(CNC(=O)Cc1ccccc1)NCC(=O)OCc1ccc(C(=O)c2ccccc2)cc1,.,.,-0.05,.
COC(=O)c1cc(-c2ccc(OC)c(OC)c2)n[nH]1,8,.,-0.46,7*
CCCCCCCCOC(=O)CCn1[nH]c(=O)c2ccccc2c1=O,.,.,-0.029,.
CCOC(=O)c1c(N)c(C#N)c2n1CCCC2,.,.,-0.97,.
c1ccc(NCc2nnc3n2CCCCC3)cc1,12,7,1.9*,-0.96
CCS(=O)(=O)N1CCN(S(=O)(=O)c2ccccc2)CC1,.,.,-9.6*,.
O=C(O)CCSc1nc2ccccc2s1,9,6,-0.29,-6.5*

# Bioassay records from PubChem BioAssay.
